Measured values reported in PubChem BioAssay (NCI).
The panel holds about 83,000 compounds, 20% with a hit somewhere; the sample as a whole holds those more often.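 Treatment: one concentration, 48 hours, 96-well format. Scoring: percent growth, with anything below 10 considered active.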 Calls of active or inactive are those of the source.

Each compound was assayed on UO-31 renal (assay: NCI-60 one-dose screen, 48 h (100 = growth as untreated, 0 = no growth, -100 = all killed)). Conditions: 10 µM.

Row | Structure (SMILES) | growth
1 | CCCCCCCCCCCCCCCCCCOCC(COCCOCC[N+]1(CCCCCC(=O)[O-])CCCC1)Oc1ncccn1 (stereo not given) | 98.7% (inactive)
2 | CC/C(=N\N=C(/CC)c1ccc(Br)cc1)c1ccc(Br)cc1 | 92.6% (inactive)
3 | O=C1OCC2=C1C(c1ccc(Cl)c(Cl)c1)c1cc3c(cc1N2CCO)OCCO3 (stereo not given) | 22% (inactive)
4 | COc1cc2nc(Nc3cccc(NC(C)=O)c3)nc(N)c2cc1OC | 78.4% (inactive)
5 | Cc1nc2ccc(CN(C)c3ccc(C(=O)N[C@@H](CCC(=O)O)C(=O)O)s3)cc2c(=O)[nH]1 | 39.9% (inactive)
6 | CCCCCCCCN(CCCCCCCC)CCCCCCCCCN1CCCc2cc(OC)ccc21 | 80.4% (inactive)
7 | Nc1ncnc2[nH]c(=O)[nH]c12 | 105% (inactive)
8 | COc1ccc2c(c1)sc1nc(-c3ccccc3)c(-c3cccnc3)n12 | 95.2% (inactive)
9 | C=C(Cl)[C@@](Cl)(CBr)CC[C@@H](Br)C(C)(C)Cl | -96.8% (active)
10 | C[N+](C)(C)c1ncnc2nc[nH]c12 | 84% (inactive)
11 | COC(=O)[C@@H]1[C@H](O)[C@H](C)[C@H](O)[C@@](C)(O)/C=C\C=C(C)C(=O)Nc2c(C)c(OC(C)=O)c3c(c2O)C(=O)C(C)=C2OCOC(=C23)C(C)=C[C@@](C)(O)[C@H](O)[C@@H](C)[C@H]1OC(C)=O | 88.7% (inactive)

What follows are compounds tested on TK-10 renal in the same assay as above. Conditions: 10 µM.

Row | Structure (SMILES) | growth
12 | CCN(CC)CCNc1ccc(CO)c2oc3cc(Cl)ccc3c(=O)c12 | 82.7% (inactive)
13 | O=C(O)C(SC(C(=O)O)c1ccccc1)c1ccccc1 (stereo not given) | 106% (inactive)
14 | COc1ccc(-c2nc3ccccn3c2-c2nnc(-c3cc(OC)c(OC)c(OC)c3)o2)cc1 | 77.9% (inactive)
15 | N#Cc1c(C#N)c(SSc2c(C#N)c(C#N)c(N)n2-c2ccccc2)n(-c2ccccc2)c1N | 107% (inactive)
16 | Cc1ccc(-c2nc(/C=C3/C(=O)N(C)c4ccc(F)cc43)c3ccccn23)cc1 | 128% (inactive)
17 | CCN(CC)CCSCCCNc1c2ccc(Cl)cc2nc2ccc(OC)cc12 | -4.3% (active)
18 | CN1CC[C@@H](c2c(O)cc(O)c3c(=O)cc(-c4ccccc4Cl)oc23)[C@@H](O)C1 | 0.554% (active)
19 | NC1=NC(=O)C(c2ccccc2)(c2ccccc2)S1 | 100% (inactive)
20 | CCc1ccc2c(c1)N(CCO)C1=C(C(=O)OC1)C2c1ccccc1 (stereo not given) | 91.8% (inactive)
21 | Cc1cccc2c(NCCN(C)C)c3cccc(C(=O)NCCN(C)C)c3nc12 | -15.9% (active)
22 | CCCN(CCC)CCC(O)c1cc2c(c3ccccc13)CCCC2 (stereo not given) | 101% (inactive)
23 | COc1ccc2c(c1)/C(=C\c1c[nH]c3ccc(OC)cc13)C(=O)N2 | 81.7% (inactive)
24 | Nc1ccn(C2CC(O)C(CO)O2)c(=O)n1 (stereo not given) | 148% (inactive)
25 | COc1cccc(C2C3=C(COC3=O)N(CCO)c3cc(OC)ccc32)c1 (stereo not given) | 51.8% (inactive)
26 | C=C(C(=O)c1ccccc1)C(NC(C)(C)C)c1ccccc1 (stereo not given) | 9.63% (active)
27 | CCCC1(CC(=O)O)OCCc2c1[nH]c1ccccc21 (stereo not given) | 113% (inactive)
28 | CN(C)C(=S)N/N=C\C=N/NC(=S)N(C)C | 96.5% (inactive)
29 | C=C(NC(=O)C(=C)NC(=O)c1csc(C2=NC3c4csc(n4)C4NC(=O)c5csc(n5)C(C(C)(O)C(C)O)NC(=O)C5CSC(=N5)/C(=C/C)NC(=O)C(C(C)O)NC(=O)c5csc(n5)C3(CC2)NC(=O)C(C)NC(=O)C(=C)NC(=O)C(=C)NC(=O)C(C(C)C)NC2C=Cc3c(C(C)O)cc(nc3C2O)C(=O)OC4C)n1)C(N)=O (stereo not given) | -9.31% (active)
30 | COc1ccc2nc3ccccc3c(NCCNCC(C)O)c2c1 (stereo not given) | 8.4% (active)
31 | CN(C)CCN1C(=O)c2cccc3cc(N)cc(c23)C1=O | 32.9% (inactive)

Row | Structure (SMILES) | growth
32 | COc1ccc(N2C(=O)C3c4[nH]c5ccc(OCc6ccccc6)cc5c4C4CCC(C(C)C)CC4C3C2=O)cc1 (stereo not given) | 116% (inactive)
33 | CC(C)C[C@H](NC(=O)[C@H](Cc1cccc2ccccc12)NS(=O)(=O)c1cccc2cccnc12)B(O)O | -60.2% (active)
34 | O=C(CC(C(=O)c1ccccc1)N1CCOCC1)c1ccccc1 (stereo not given) | 90.8% (inactive)
35 | NC(=O)SCC(=O)Nc1ccc(S(N)(=O)=O)cc1 | 106% (inactive)
36 | CCCCN(CCCC)CCCCCCCCC(O)c1cc2ccccc2c2ccccc12 (stereo not given) | 79% (inactive)
37 | O=C(CCCCCCC(=O)Nc1cccnc1)NO | 41% (inactive)
38 | COc1ccc2nc3cc(Cl)ccc3c(NCCNCC(C)O)c2c1 (stereo not given) | -15.6% (active)
39 | Clc1cccc(-c2nc(-c3cccs3)no2)c1 | 110% (inactive)
40 | CCCCCCCCCCCCCCCCCCOCC(COCCOCC[N+]1(CCCCCC(=O)[O-])CCCC1)Oc1ncccn1 (stereo not given) | 7.83% (active)
41 | CC/C(=N\N=C(/CC)c1ccc(Br)cc1)c1ccc(Br)cc1 | 111% (inactive)
42 | O=C1OCC2=C1C(c1ccc(Cl)c(Cl)c1)c1cc3c(cc1N2CCO)OCCO3 (stereo not given) | 57% (inactive)
43 | COc1cc2nc(Nc3cccc(NC(C)=O)c3)nc(N)c2cc1OC | 150% (inactive)
44 | Cc1nc2ccc(CN(C)c3ccc(C(=O)N[C@@H](CCC(=O)O)C(=O)O)s3)cc2c(=O)[nH]1 | 48.6% (inactive)
45 | CCCCCCCCN(CCCCCCCC)CCCCCCCCCN1CCCc2cc(OC)ccc21 | 117% (inactive)
46 | Nc1ncnc2[nH]c(=O)[nH]c12 | 99.3% (inactive)
47 | COc1ccc2c(c1)sc1nc(-c3ccccc3)c(-c3cccnc3)n12 | 116% (inactive)
48 | C=C(Cl)[C@@](Cl)(CBr)CC[C@@H](Br)C(C)(C)Cl | -98.9% (active)
49 | C[N+](C)(C)c1ncnc2nc[nH]c12 | 103% (inactive)
50 | COC(=O)[C@@H]1[C@H](O)[C@H](C)[C@H](O)[C@@](C)(O)/C=C\C=C(C)C(=O)Nc2c(C)c(OC(C)=O)c3c(c2O)C(=O)C(C)=C2OCOC(=C23)C(C)=C[C@@](C)(O)[C@H](O)[C@@H](C)[C@H]1OC(C)=O | 126% (inactive)
